TRPM1 prom inh = reduces MITF-dependent TRPM1 promoter luciferase signal | SK-MEL-5 TRPM1 promoter luciferase, 24 h | inhibition, % at 12.5 µM | AID 488899 | actives 0.83% (n = 330,000);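 active = mean inhibition across replicates of 60% or more, whatever share of single replicates reaches that level; inconclusive = some that reach 60%, reason not given; inactive = mean inhibition across replicates below 60%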
MITF act = activators of MITF-driven TRPM1 promoter activity in SK-MEL-5 cells. SK-MEL-5 TRPM1-promoter luciferase, 24 h; % of positive control, neutral wells = 0. activation, % at 12.5 µM. actives 0.75% (n = 300,000). AID 588334;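 active = mean activation of at least 80% with every replicate also reaching 80%; inconclusive = mean reaches 80% but some replicate falls short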
esBAF inh = blocks esBAF chromatin remodeling in mouse ES cells. reporter increase, % at 12.5 µM. Bmi1-luciferase knock-in reporter, 24 h; 100% = twice the neutral-well signal. actives 2% (n = 350,000); in the data active = activation above about 40%; inconclusive = no clear call, values can overlap the other calls;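 also: a rise in the Bmi1 reporter signal indicates esBAF inhibition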
PAX8 inh HTS = lowers PAX8-driven luciferase in RMG-I cells | actives 1.2% (n = 360,000) | AID 652154 | inhibition, % at 12.6 µM | RMG-I TPO-luciferase reporter, SteadyGlo, 24 h;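 active = mean replicate inhibition at least 60% with every replicate also reaching 60%; inconclusive = only one of the two criteria is met; inactive = mean below 60% and not all replicates reaching 60%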;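 also: luciferase light reporting Pax8 driven TPO promoter activity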
EWS-Fli inh = inhibitors of EWS/Fli oncoprotein transcriptional activity. inhibition, % at 12.6 µM. actives 0.67% (n = 350,000). A673 NR0B1-luciferase reporter, viability-normalised;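 active = mean inhibition of at least 50% after viability correction, with every replicate also passing that limit; inconclusive = mean reaches 50% but only one of two replicates passes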;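 also: firefly luciferase signal divided by Alamar Blue viability fluorescence both relative to DMSO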
Wnt bcat act = activators of Wnt/beta-catenin signaling; Wnt/beta-catenin reporter cell assay, activator, plate reader; activation, % at 9.35 µM; actives 1.2% (n = 300,000); AID 743398; in the data active = activation above about 30%, passing the limit was not always enough; inconclusive = no clear call, values can overlap the other calls
Numbers stand for hits; . = inactive; ? = inconclusive; / = no result given. The list is not random: actives were taken first. Their share in the collection is about 4%.

SMILES	TRPM1 prom inh	MITF act	esBAF inh	PAX8 inh HTS	EWS-Fli inh	Wnt bcat act
C[C@H]1CCCCO[C@H](CN(C)S(=O)(=O)c2ccc(Cl)cc2)[C@@H](C)CN([C@@H](C)CO)C(=O)c2cc(NS(=O)(=O)c3cccs3)ccc2O1	/	/	.	68	.	/
COc1ccnc(CSC(N)=Nc2ccc(F)cc2)c1	.	.	55.7	/	/	/
O=C(CC1CC1)Nc1ccc2c(c1)[C@@H]1C[C@H](CC(=O)NC3CCCCC3)O[C@H](CO)[C@@H]1O2	/	/	.	.	.	/
CC1(C)CC(=O)C=C(c2ccc(CO)cc2)C1=O	/	/	.	.	.	.
O=C(C1CCCN(S(=O)(=O)c2ccc(F)cc2)C1)N1CCOCC1 (stereo unspecified)	.	.	55	.	.	43
CC(C)OP(=O)(Nc1cccc2ccccc12)OC(C)C	.	.	/	.	.	66.9
Cc1ccccc1OCC(=O)NC1=NCCS1	.	/	44	/	/	/
N#Cc1cc(C(=O)c2cc(Cl)ccc2O)cn(-c2ccccc2)c1=O	.	.	/	.	/	.
C[C@H](CO)N1C[C@H](C)[C@H](CN(C)C(=O)c2ccncc2)Oc2ncc(C#C[C@@H](C)O)cc2C1=O	/	/	/	.	.	/
O=C(NC1CCCC1)c1cc(-c2cccc(Cl)c2)on1	.	127	78	.	.	.
Cc1ccc([C@H]2C[C@H](O)[C@@H](n3cc(-c4ccc(F)cc4)nn3)CN2Cc2cccs2)cc1	/	/	.	.	53	.
CO[C@@H]1CN(C)C(=O)c2ccc(NC(C)=O)cc2OC[C@@H](C)N(Cc2cncnc2)C[C@@H]1C	/	/	.	/	.	/
CC(/C=N/N1CCN(c2ccccc2)CC1)=C\c1ccco1	.	.	.	/	.	.
CC(=O)c1cccc(NC(=O)NC2CCCCCCC2)c1	.	.	/	.	.	.
C[C@@H]1CCCCO[C@@H](CN(C)Cc2ccc3c(c2)OCO3)[C@@H](C)CN([C@H](C)CO)C(=O)c2cc(NC(=O)Nc3cccc4ccccc34)ccc2O1	/	/	.	.	.	/
Cc1ccsc1/C=N/Nc1nc2ccccc2[nH]1	.	.	/	.	.	115
COc1ccccc1Nc1ccc(C(=O)NCc2cccs2)cn1	.	.	.	.	.	.
CC(NC(=O)c1ccc(N(C)C)cc1)C(c1cccs1)N1CCN(C)CC1 (stereo unspecified)	.	.	42.6	/	/	/
CCC(=O)Nc1ccccc1C(=O)OCC(=O)c1ccc2ccccc2c1	.	.	.	.	/	50
O=C(C[C@@H]1C=C[C@H](NC(=O)c2ccncc2)[C@@H](CO)O1)Nc1ccc(-c2ccccc2)cc1	/	/	.	.	.	/
O=C(NCc1ccco1)c1sc2cc(F)ccc2c1Cl	.	.	52.8	/	/	.
Cc1ccc(C2CN=NC23CCc2ccccc2C3=O)cc1 (stereo unspecified)	.	.	48	.	/	.
CN(/N=C/c1ccc2c(c1)OCO2)c1ccccc1	.	118.4	50.6	.	/	/
C[C@H]1CN([C@@H](C)CO)C(=O)Cc2cc(NS(=O)(=O)c3ccc(Cl)cc3)ccc2O[C@@H]1CN(C)Cc1ccc(C(=O)O)cc1	/	/	.	/	.	/
Cc1ccc(S(=O)(=O)Nc2ccc3c(c2)CC(=O)N([C@@H](C)CO)C[C@H](C)[C@@H](CN(C)C(=O)Nc2ccc(C(F)(F)F)cc2)O3)cc1	/	/	.	88	.	/
SMILES	TRPM1 prom inh	MITF act	esBAF inh	PAX8 inh HTS	EWS-Fli inh	Wnt bcat act
O=C(NC1CC1)c1cc2cc3ccccc3nc2s1	.	.	70	.	.	.
CCC(=O)Nc1ccc2c(c1)C(=O)N(C)C[C@@H](OC)[C@@H](C)CN(Cc1ccccn1)[C@@H](C)CO2	/	/	.	.	.	/
COc1cccc(NC(=O)N2C[C@@H](O)COC[C@@H]3O[C@@H](CC(=O)NC4Cc5ccccc5C4)CC[C@H]32)c1	/	/	.	.	.	/
Cc1cc(NC(=O)c2ccc(Cl)cc2)no1	.	106.1	.	/	/	.
COc1cc2c(c(OC)c1OC)-c1ccc(OC)c(=O)cc1C(NC(C)=O)CC2 (stereo unspecified)	66.5	.	.	96.4	63.5	.
Cc1cc(-c2nc(-c3ccc(C(C)(C)C)cc3)no2)no1	.	100.3	61.8	.	.	.
Cc1ccc(NC(=O)CSc2nnc(C)c(=O)n2N)cc1Cl	.	.	/	.	.	.
O=C(NCc1ccco1)c1cccc(F)c1	.	.	.	/	/	/
C[C@@H]1CN([C@@H](C)CO)C(=O)Cc2cc(NC(=O)CCCCCC(=O)Nc3ccccc3N)ccc2O[C@@H]1CN(C)Cc1ccc(-c2ccccc2)cc1	/	/	.	.	.	/
CO[C@@H]1CN(C)C(=O)c2ccc(NS(=O)(=O)c3ccccc3)cc2OC[C@@H](C)N(C(=O)NC(C)C)C[C@H]1C	/	/	.	/	.	/
CC1(C)C=Cc2c(ccc3c2OC[C@H](c2ccc(O)cc2O)C3)O1	.	.	.	.	.	.
Cc1nnc(NC(=O)c2ccc(S(=O)(=O)N3CCCCC3)cc2)s1	.	.	.	.	.	62.6
Cc1ccc(-n2ncc(Br)c(Br)c2=O)cc1	83	.	.	/	/	/
CC(=O)Nc1ccc(C(=O)COC(=O)C2CC2C)c(F)c1 (stereo unspecified)	.	107	.	.	.	42
C[C@@H]1CCCCO[C@@H](CN(C)Cc2ccc(C(F)(F)F)cc2)[C@@H](C)CN([C@@H](C)CO)C(=O)c2cc(NC(=O)Nc3ccc4c(c3)OCO4)ccc2O1	/	/	.	.	.	/
CCCCC(CC)CN=C(N)NC(N)=NCCCCCCN=C(N)NC(N)=NCC(CC)CCCC (stereo unspecified)	110	.	.	/	/	/
CCN1CCN(c2ccc(S(=O)(=O)N3CCCCC3)cc2NC(=O)/C=C/c2ccc([N+](=O)[O-])cc2)CC1	.	.	.	.	57	.
CN(CC(=O)Nc1ccc(F)cc1)C(=O)CSc1nnc(Cc2ccccc2)o1	.	.	.	.	.	63
CCOC(=O)c1sc(NC(=O)C(C)(C)C)cc1C	/	/	57	.	.	.
COc1ccc(N2C(=S)NC3N2C(=S)NC3(C)c2ccccc2)cc1 (stereo unspecified)	.	.	/	.	.	65.0
Clc1ccc(COn2nnc3ccccc32)c(Cl)c1	.	99.4	?	/	/	.
c1cncc(Nc2nc(-c3ccncc3)cs2)c1	.	.	.	/	/	/
C[C@H](CO)N1C[C@H](C)[C@H](CN(C)C(=O)Nc2ccc(F)cc2)Oc2ccc(NS(C)(=O)=O)cc2CC1=O	/	/	.	.	.	/
Cc1cc(C)cc(OCC(=O)O/N=C(\N)c2ccccn2)c1	.	.	?	/	/	/
COc1ccc(COc2cc(-c3cccc(OC)c3)nc3ccc(NC(=O)c4ccccc4)cc23)cc1	.	.	.	.	58	.
O=C(CC1CC1)Nc1ccc2c(c1)[C@H]1C[C@@H](CC(=O)N3CCOCC3)O[C@@H](CO)[C@H]1O2	/	/	.	.	.	/

Compound activity: PubChem, Broad Institute
